Source: the OligoGym collection

target: PRSS57; assay: pooled miR-30 sensor sort-seq; sequence = guide strand; settings: shRNA
Further: reference of the scale not given here.

Row | Sequence | sensor-assay potency score (higher = more potent)
1 | TCGGACCTTGGCCTCCATCAGT | -1.55
2 | TTCACGGGCAGCATCAGGGCGG | -0.51
3 | AGCATCGATGCCAAACACCTGC | -0.826
4 | ACAAAGGCGGACACCTGCGTGT | -0.414
5 | TACACGTCGGGGGTCTTGGGGT | -1.06
6 | TCTCTGTGGCTGAAGCAGTGGG | -1.07
7 | TGTGGTGAGAGCATCGATGCCA | 0.623
8 | AAGTCAGACACGAAGCCCCAGC | -0.91
9 | TGGTAGTCGGGGTGTGTGGTGA | -0.823
10 | ATCGATGCCAAACACCTGCTGG | -0.864
11 | TCGATGCCAAACACCTGCTGGG | -0.917
12 | ACACCTGCGTGTACACGTCGGG | -0.753

target: PRUNE; assay: as above; settings: shRNA

Row | Sequence | sensor-assay potency score (higher = more potent)
13 | TTGTCTATAGATAGTCTTCTGG | -0.685
14 | TTACCTTCCACATAGCTACAGA | -0.331
15 | TTTCTCTCTAGCTTGAGGCAGG | -0.511
16 | TGTCTATAGATAGTCTTCTGGT | -0.567
17 | TTAAATAATAAAATGTGTCTGA | -0.11
18 | TATTCGTGCTACATGAGGCTGA | 0.818
